Test results as given in PubChem BioAssay (NCI).
The panel holds about 83,000 compounds, 20% with a hit somewhere; the sample as a whole holds those more often.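 Method: cells in 96-well plates; compound added at one concentration; 48 h incubation; percent growth measured; values under 10 scored active.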 Activity calls are given as the source filed them.

Test system: HL-60(TB) leukemia
Experiment: NCI-60 one-dose screen, 48 h (100 = growth as untreated, 0 = no growth, -100 = all killed)
Conditions: 10 µM unless noted

With `NS(=O)(=O)c1ccc(Nc2nc(SCc3ccccc3)nc3ccccc23)cc1` as the molecule, how does the growth read?
The growth was 60.5% (inactive).

For `CCOC(=O)c1csc(NC(=O)CSc2nc3sc4c(c3c(=O)n2-c2ccc(Cl)cc2)CCCC4)n1`, which growth is on record?
Its growth is 92.1% (inactive).

For `C#C[C@]1(O)CC[C@H]2[C@@H]3CC=C4c5sc(Nc6ccc(Cl)cn6)nc5CC[C@]4(C)[C@H]3CC[C@@]21C`, which growth is on record?
Its growth is 6.4% (active).

For `c1ccc(CNc2ncnc3ccc(-c4cnc5[nH]ncc5c4)cc23)cc1`, which growth is on record?
The growth was 63.8% (inactive).

For `O=C(CSc1nnc(-c2ccc(Cl)cc2)n1-c1ccccc1)Nc1ccc(F)cc1`, which growth is on record?
Its growth is 95.3% (inactive).

For `CN1CCN(c2ccc3c(C(N)=O)c(NC(=O)c4ccc(C(C)(C)C)cc4)sc3c2)CC1`, which growth is on record?
Its growth is 28.5% (inactive).

`Cc1nn(-c2ccc(Cl)cc2)c(C)c1N=Nc1ccc2oc(=O)ccc2c1` was tested. Which growth did it give?
Its growth is 93.5% (inactive).

Which growth does the source give for `Oc1ccc(-c2nnc(SCc3ccc(O)c4ncccc34)o2)cc1` here?
The growth was 5.77% (active).

Which growth does the source give for `Cc1ccc(-n2c(/C=C3\C(=O)Nc4ccccc43)ccc2CO)cc1` here?
The growth was 25.4% (inactive).

For `C=C=COc1cccc(/C(N)=N/C(N)=N/c2nc3ccccc3s2)c1`, which growth is on record?
The growth was 97.8% (inactive).

How did the growth turn out when `C#CCOc1cccc(-c2nc(N)nc(Nc3ccccc3SSc3ccccc3Nc3nc(N)nc(-c4cccc(OCC#C)c4)n3)n2)c1` was run?
The growth was 23.7% (inactive).

`C=C(C=O)[C@@H]1CC[C@]2(COC(C)=O)CC[C@]3(C)C(CC[C@@H]4[C@@]5(C)CC[C@H](OC(C)=O)C(C)(C)[C@@H]5CC[C@]43C)[C@@H]12` (stereo not given in full) was tested. Which growth did it give?
The growth was -10.9% (active).

Which growth does the source give for `O=C(O)c1ccc(-n2cc(CNc3ccc(Cl)cc3)c(-c3ccc(F)cc3)n2)cc1` here?
The growth was 111% (inactive).

`COc1cc(/C=N/n2cnc3oc(-c4ccccc4)cc3c2=N)cc(CN2CCCC2)c1O` was tested. Which growth did it give?
The growth was 64.9% (inactive).

How did the growth turn out when `C#C[C@]1(O)CC[C@H]2[C@@H]3CC=C4c5sc(-c6cccc(O)c6)nc5CC[C@]4(C)[C@H]3CC[C@@]21C` was run?
The growth was -30.7% (active).

With `CC(C)(C)n1nnnc1C(Nc1cccc2c1OCO2)c1cc2cccc3ccc4cccc1c4c32` (stereo not given) as the molecule, how does the growth read?
Its growth is 85.2% (inactive).

How did the growth turn out when `CCCCCCCn1cc2c(N[C@H](C)c3ccccc3)ncnc2n1` was run?
Its growth is 117% (inactive).

How did the growth turn out when `COC(=O)C1CCCN(S(=O)(=O)/N=C2\NC(=O)NC2=C(Cl)Cl)C1` (stereo not given) was run?
Its growth is 73.6% (inactive).

With `CCCCCc1ccc(S(=O)(=O)Nc2cccc(-c3csc(NCCN4CCN(C)CC4)n3)c2)cc1` as the molecule, how does the growth read?
The growth was 0.22% (active).

For `NC(N)=Nc1ccc(Oc2cccc(Nc3cccc(C(F)(F)F)c3)c2)cn1`, which growth is on record?
The growth was -64.4% (active).

`C#Cc1nc(C2=C(C)C(OC(=O)CCC(=O)O)CC2)cs1` (stereo not given) was tested. Which growth did it give?
The growth was 101% (inactive).

Which growth does the source give for `CC(C)C[C@@H]1N[C@@]2(C(=O)Nc3ccccc32)[C@@H](c2ccc(F)cc2)[C@@H]1C(=O)c1ccc(O)cc1` here?
The growth was 105% (inactive).

With `O=C1c2ccccc2C23C(=C(c4cncnc4)c4ccccc42)CCCN13` (stereo not given) as the molecule, how does the growth read?
Its growth is 112% (inactive).

`Cc1nn(-c2ccccc2)c2ncnc(N/N=C/c3ccccc3)c12` was tested. Which growth did it give?
Its growth is 91.5% (inactive).

Which growth does the source give for `COc1cc(/C=C2\SC(=O)NC2=O)ccc1OCC(=O)Nc1ccc(C(=O)/C=C/c2cc3ccccc3nc2Cl)cc1` here?
Its growth is 93.7% (inactive).

For `O=C1Nc2ccc(Cl)cc2/C1=C/c1ccc(OCc2ccc(F)cc2)cc1`, which growth is on record?
Its growth is 94.6% (inactive).

With `CC(C)NC(=O)c1cc(-c2ccc(NC(=O)Nc3ccc(N4CCOCC4)c(C(F)(F)F)c3)cc2)nc2cccnc12` as the molecule, how does the growth read?
Its growth is 12.6% (inactive).

`C#C[C@]1(O)CC[C@H]2[C@@H]3CC=C4c5sc(Nc6ccc(C)cn6)nc5CC[C@]4(C)[C@H]3CC[C@@]21C` was tested. Which growth did it give?
The growth was -43.3% (active).

Which growth does the source give for `Cn1cc(-c2nc(N)nnc2-c2c[nH]c3ccccc23)c2cc(Br)ccc21` here?
The growth was -0.377% (active).

Which growth does the source give for `COc1ccc(C(=O)c2c(N)c(C#N)cn2-c2cccc(OC)c2)cc1` here?
Its growth is 3.83% (active).

For `Cc1ccc(Nc2ncnc3c2c(C)nn3-c2ccc([N+](=O)[O-])cc2)cc1`, which growth is on record?
Its growth is 96.7% (inactive).

With `Cc1cc2nc3c4cc(Cl)ccc4n(CC(=O)NCCN(C)C)c3nc2cc1C` as the molecule, how does the growth read?
Its growth is 56% (inactive).

`COC(=O)C1(C)CCC[C@]2(C)[C@H]3C[C@H]4C(C(C)C)=C[C@]3(CC[C@@H]12)[C@H]1[C@@H]4[C@@H](OC(=O)c2ccco2)CC[C@@H]1OC(=O)c1ccco1` (stereo not given in full) was tested. Which growth did it give?
The growth was 91.9% (inactive).

With `O=C(CCn1c[n+](CC(=O)c2ccc(-c3ccccc3)cc2)c2ccccc21)Nc1cccc2cccnc12` as the molecule, how does the growth read?
The growth was -42.3% (active).

With `Brc1cccc(-c2cc(-c3cnc4c(c3)OCCO4)n[nH]2)c1` as the molecule, how does the growth read?
Its growth is 21.2% (inactive).

Which growth does the source give for `O=C1Nc2ccc(Br)cc2/C1=N\c1nnc(-c2ccc(Cl)cc2)o1` here?
Its growth is 11.1% (inactive).

How did the growth turn out when `O=c1/c(=C\c2ccc(-c3ccccc3)o2)sc2nc(-c3ccccc3)nn12` was run?
The growth was 107% (inactive).

For `O=C(N/N=C\c1ccc(Cl)cc1)c1ccc2nc(-c3ccc(Br)cc3)[nH]c2c1`, which growth is on record?
Its growth is 41.5% (inactive).

For `CCn1c2ccc(/C=N/OCCCN(C)C)cc2c2cc(/C=N/OCCCN(C)C)ccc21`, which growth is on record?
Its growth is -36.9% (active).

How did the growth turn out when `[Cl][Ru].c1ccc(-c2cccc(-c3ccccn3)n2)nc1.c1ccc(-c2ccnc3c2ccc2c(-c4ccccc4)ccnc23)cc1` was run?
The growth was -10.5% (active).
